# High-throughput results deposited in PubChem by The Scripps Research Institute Molecular Screening Center.
# GPR151 ag: activates the human receptor GPR151; activation, % at 11.2 µM; Q8TDV0; PathHunter beta-arrestin GPR151 cells, luminescence; AID 1508602; 1% of 650,000 active; in the data active means activation above about 4.9%;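 further: 0% = median of compound wells and 100% = cells with positive control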
# TEAD-YAP inh: TEAD-YAP interaction inhibition. 1.4% of 640,000 active. inhibition, % at 9.12 µM. HEK-TIYL cells, TEAD-Gal4/YAP UAS-luciferase luminescence; in the data active means inhibition above about 32%;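 further: 0% = median of test compound wells and 100% = reference inhibitor wells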
# FBW7 activator: human FBW7 E3 ligase activation, primary screen; Q969H0; AlphaScreen FBW7–phospho-cyclin E peptide binding, activator screen; normalized activity (activation), % at 26.1 µM; 0.13% of 650,000 active; AID 1259310; in the data active means normalized activity above about 1.9%;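 further: purified mutant Fbw7 with reduced substrate affinity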
# Target sequence (Q969H0 whole entry, looked up): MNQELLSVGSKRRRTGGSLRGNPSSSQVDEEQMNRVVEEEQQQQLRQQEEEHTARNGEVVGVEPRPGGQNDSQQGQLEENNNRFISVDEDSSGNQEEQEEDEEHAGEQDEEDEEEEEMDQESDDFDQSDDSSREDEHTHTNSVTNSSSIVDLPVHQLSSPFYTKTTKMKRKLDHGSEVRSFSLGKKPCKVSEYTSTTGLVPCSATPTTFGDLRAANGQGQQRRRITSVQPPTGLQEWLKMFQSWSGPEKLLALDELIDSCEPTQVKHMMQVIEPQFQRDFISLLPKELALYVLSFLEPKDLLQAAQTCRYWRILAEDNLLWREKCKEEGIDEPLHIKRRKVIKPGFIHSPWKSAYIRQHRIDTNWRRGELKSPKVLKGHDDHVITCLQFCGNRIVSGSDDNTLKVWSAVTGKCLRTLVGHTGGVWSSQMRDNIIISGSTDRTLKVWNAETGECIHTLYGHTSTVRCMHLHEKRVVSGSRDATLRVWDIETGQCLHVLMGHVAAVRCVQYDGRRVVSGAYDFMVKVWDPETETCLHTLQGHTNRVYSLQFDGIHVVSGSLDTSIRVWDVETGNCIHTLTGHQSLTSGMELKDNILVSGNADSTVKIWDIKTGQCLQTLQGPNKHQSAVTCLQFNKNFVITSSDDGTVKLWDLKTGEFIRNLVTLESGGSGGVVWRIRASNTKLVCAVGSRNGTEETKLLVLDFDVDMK
# MITF inh: inhibitors of human MITF; AID 1259374; 0.91% of 650,000 active; inhibition, % at 2.6 µM; AlphaScreen MITF homodimerization, bead proximity signal; O75030; in the data active means inhibition above about 50%;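 further: 0% = vehicle wells with protein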
# GPR151 confirm: human GPR151 activation, confirmation screen. shares compounds with GPR151 ag. GPR151 PathHunter beta-arrestin cells, luminescence, 90 min; % of EA-reagent control over plate median. activation, % at 11.2 µM. 6,700 tested, under 10 active;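 active means mean percent activation across replicates above the confirmation screen cutoff of 4.91%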
# GPR119 ag: activates human GPR119 in a GPR151 counter-screen. shares compounds with GPR151 ag. GPR119 PathHunter beta-arrestin cells, luminescence, 90 min; 0 = compound-well median, 100 = enzyme-acceptor control. activation, % at 11.2 µM. 0.3% of 6,700 active. AID 1508611;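 active means mean percent activation in the counterscreen above 29.09%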;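 further: counterscreen on off-target GPR119 to flag nonselective hits from the GPR151 activator screen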
# Starred values were filed as active, the others as inactive; nt = no result shown. Shown are actives, neighbours in structure and some others; about 3.5% of the full set was active somewhere.
SMILES,GPR151 ag,TEAD-YAP inh,FBW7 activator,MITF inh,GPR151 confirm,GPR119 ag
CC(C)NC(=O)[C@@H]1C[C@@H](NCc2ccncc2)CN1Cc1ccc(Cl)cc1,0.8,2.8,0.0,-7.5,nt,nt
COc1cc(CN2CCN(c3ccc([N+](=O)[O-])cc3)CC2)ccc1O,0.2,-5.7,-0.1,14.8,nt,nt
c1ccc(COc2ccc(OCCCCn3cncn3)cc2)cc1,-1.6,-12.0,-0.1,6.7,nt,nt
CCSc1nnc(NC(=O)Cn2cnc3ccccc3c2=O)s1,-1.4,-4.7,0.1,0.5,nt,nt
O=C(Cn1c(=O)oc2ccccc21)NCc1ccco1,5.3*,3.2,0.0,17.2,-1.1,-0.4
CCN1CCSc2ccc(C(=O)NCC3CCCO3)cc21 (stereo not drawn),8.1*,-4.7,0.1,5.7,-0.5,-6.1
CC(=O)Nc1c(C(=O)O)oc2ccccc12,-0.1,-38.8,0.0,5.6,nt,nt
COc1ccc(CC(=O)N2N=C(c3cccnc3)CC2(O)C(F)(F)F)cc1 (stereo not drawn),4.9*,25.3,1.1,1.7,1.4,10.5
CCc1ccc(-c2nc3cc(NC(=O)c4cccc(C)c4)ccc3o2)cc1,8.2*,1.3,-0.1,9.1,0.1,-3.7
CC1CCc2c(sc3nc(SCC(=O)c4ccc(Cl)cc4)n(-c4ccccc4)c(=O)c23)C1 (stereo not drawn),1.5,2.7,-0.2,-5.0,nt,nt
Cc1ccc(OCCN2CCCC2)c([N+](=O)[O-])c1,5.3*,0.5,0.1,45.7,-0.2,-6.6
CCOc1ccc(CNC(=O)c2cc(=O)[nH]c3ccccc23)cc1,5.0*,-7.6,0.1,3.9,-0.6,-7.0
O=C(O)CN(CC(=O)Nc1ccc2c(c1)OCCCO2)Cc1ccccc1,9.1*,1.0,0.3,16.2,0.1,4.3
Cc1ccc(CN2CCN(CC(=O)NCCCSC3CCCCC3)C2=O)cc1,3.7,5.3,-0.1,0.5,nt,nt
CC(=O)N1CCN(Cc2cccc(F)c2)CC1,5.4*,15.4,0.1,9.8,0.1,3.0
CC(=O)Oc1cccc(/C=C2/C(=O)NN(c3ccc(C)c(C)c3)C2=O)c1,5.0*,-5.7,0.7,1.6,-1.0,-13.4
O=C(Nc1ccccc1C(F)(F)F)c1cc2ccccc2oc1=O,1.5,-32.6,0.0,6.1,nt,nt
Cc1c(C(=O)N/N=C/c2cccc([N+](=O)[O-])c2)[nH]c2c([N+](=O)[O-])cccc12,5.2*,-7.0,0.0,0.9,-0.5,-9.1
COc1ccc(NC(=O)Nc2c3c(nn2C(C)(C)C)CSC3)cc1,5.5*,-6.0,-0.1,-7.0,0.1,0.3
CCN(CC)c1nc(NCCCN2CCCC2=O)nc(NCc2nc3ccccc3[nH]2)n1,6.9*,-1.2,0.0,-0.1,-1.0,1.1
O=C(N/C(=C/c1ccc(F)cc1)C(=O)N1CCCCC1)c1ccco1,6.6*,-1.9,-0.2,-8.0,0.4,2.2
Cc1cccc(-n2cc(-c3ccc4c(c3)OCO4)[nH]c2=O)c1,-1.3,-57.6,0.1,-1.1,nt,nt
O=C(COc1ccc(/C=C2/NC(=O)N(c3ccccc3)C2=O)cc1)Nc1ccc(F)cc1,-0.8,2.6,0.5,14.9,nt,nt
CNC(=O)Cn1nc(C(=O)O)c2ccccc2c1=O,-1.2,5.9,0.2,-3.5,nt,nt
Cc1cc(=O)[nH]c(SCc2cn3ccccc3n2)n1,-1.3,-8.3,0.1,-4.1,nt,nt
SMILES,GPR151 ag,TEAD-YAP inh,FBW7 activator,MITF inh,GPR151 confirm,GPR119 ag
O=C(COc1ccccc1)Nc1cccc(Oc2ccc3c(c2)C(=O)NC3=O)c1,-1.3,-1.0,0.1,-0.3,nt,nt
Cc1ccc(-n2c(-c3ccco3)n[nH]c2=S)cc1C,1.0,-5.4,0.1,1.5,nt,nt
Cc1ccc(OCC(=O)NC23CC4CC(CC(C4)C2)C3)cc1C,5.1*,-43.2,0.1,4.6,0.1,-10.2
CCCC(=O)Nc1cccc(Oc2ccc3c(c2)C(=O)NC3=O)c1,6.0*,-3.8,-0.1,-8.9,-0.5,-7.8
CC(=O)C(Sc1nc(NC(C)C)nc(N(C)C)n1)C(C)=O,5.3*,-12.2,0.9,15.9,-0.2,4.9
FC(F)(F)c1ccc(NCCN2CCOCC2)nc1,8.2*,2.0,-0.1,-12.7,-0.2,2.4
Cc1ccc(-n2c(C)cc(C=C3C(=O)NC(=O)NC3=O)c2C)cc1,8.6*,8.4,0.0,7.9,-0.4,-4.8
CCNc1nc(NCCCN2CCCC2=O)c2ncn(Cc3ccc(C(F)(F)F)cc3)c2n1,1.7,-3.6,0.1,-1.8,nt,nt
CC(C)(C)Nc1nc(-c2cccc([N+](=O)[O-])c2)nc2ccccc12,0.9,1.6,0.3,8.4,nt,nt
COc1ccc(CCC(=O)Nc2nc3c(s2)C(=O)CC(C)(C)C3)cc1,6.5*,14.2,0.4,-6.7,-0.4,-7.4
N#C/C(=C\c1cn(Cc2ccccc2)c2ccccc12)C(=O)NC1CC1,5.2*,-36.9,-0.4,4.6,1.0,10.4
NC(=O)COC(=O)c1c(F)cccc1Cl,0.0,8.9,-0.2,-13.5,nt,nt
COc1ccccc1OCC(=O)Nc1nc(CN2CCc3ccccc3C2)cs1,-0.7,-2.5,-0.1,13.5,nt,nt
C=C(/C=C(\NC(=O)c1ccccc1)C(=O)N1CCC(N2CCCCC2)CC1)O/C=C\C,0.6,-16.7,0.3,1.4,nt,nt
CCCCC(C)(C)[C@H](O)/C=C/[C@H]1C=CC(=O)[C@@H]1CCCCCCC(=O)O,-0.8,nt,nt,12.2,nt,nt
Cc1ccc(C)c(S(=O)(=O)NC(C)C(=O)Nc2ccc(Cl)c(Cl)c2)c1 (stereo not drawn),5.9*,3.0,0.0,1.6,0.3,-7.3
N#C/C(=C\c1cccc([N+](=O)[O-])c1)C(N)=O,5.7*,-2.6,0.1,2.3,0.4,2.6
FC(F)(F)c1cccc(CNc2ncnc3nc(Nc4ccc(N5CCOCC5)cc4)[nH]c23)c1,7.1*,6.7,0.1,2.3,0.2,-4.8
COc1ccc2cc(C(=O)Nc3ccccc3)c(=Nc3ccccc3F)oc2c1,-0.2,-46.4,0.1,-0.9,nt,nt
O=C1CCC(=O)N1c1ccc(CSc2nnnn2C2CCCCC2)cc1,6.9*,-5.8,0.9,-2.4,-0.3,-4.0
CCC(C)(C)NC(=O)CN(C(=O)CCC(=O)Nc1nccs1)c1ccccc1C,1.0,-9.9,0.1,-9.9,nt,nt
COc1ccc(CN2CCN(C3CCN(C(C)=O)CC3)CC2CCO)c(F)c1 (stereo not drawn),0.1,-5.7,0.1,12.8,nt,nt
Cn1ccc2cc(-c3cc(NCCCN4CCCC4=O)ncn3)ccc21,11.4*,0.9,-0.2,-17.0,0.1,1.0
CC(C)N(C(=O)Cc1csc(NC(=O)Nc2ccc(Cl)cc2)n1)C(C)C,11.2*,4.8,0.0,-6.6,0.4,-10.0
